# Laboratory results published in PubChem BioAssay AID449764 (Southern Research Specialized Biocontainment Screening …, 2010).
# About 1,700 (74%) of roughly 2,300 compounds were called active. The set was probably picked from earlier hits. This is one part of the list. Potency and affinity values are given separately. Unmarked numbers belong to inactive results. The rule behind the calls is not given here.
# Test: Mycobacterium tuberculosis H37Rv growth inhibition, no glycerol, confirmatory dose response (AID 449764);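 note: growth read after 7 days of incubation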
# Conditions: series mostly up to 100 µM; inhibition: at the top concentration
row,SMILES,inhibition [%]
1,COc1ccc(NC(NC(=O)c2ccc(OC)cc2)C(Cl)(Cl)Cl)cc1 (centres undefined),-1.34
2,COc1ccc(-c2ccc(=O)n(Cc3c(F)cccc3Cl)n2)cc1,-1.26
3,Cc1nc2ccc(NC(=O)N(C(C)C)C(C)C)cc2s1,-2.49
4,CCOc1[nH]n(-c2ccccc2)c(=O)c1C=Nc1ccc(OC)cc1,2.32
5,O=C(Sc1nnc(-c2ccccc2)o1)N1c2ccccc2Sc2ccccc21,14.5
6,O=C(CCN1C(=O)C2CCCCC2C1=O)Nc1nc(-c2ccc(F)c(F)c2)cs1 (centres undefined),4.25
7,COc1ccc(OCc2nnc3n2N=C(c2ccccc2)C(CC(=O)O)S3)cc1 (centres undefined),-2.9
8,COc1ccc(NC(=O)c2ccc(Cl)c(S(=O)(=O)N3CCc4ccccc4C3)c2)cn1,-1.34
9,CCOc1ccc(N(C(=O)/C=C/C(=O)Nc2cc(C)on2)C(C(=O)NC2CCCC2)c2ccccc2C)cc1 (centres undefined),21.2
10,CC(C)Cn1[nH]c2c3c(ccc2c1=O)C(=O)c1ccccc1C3=O,6.42
11,Cc1ccc(C(=O)Nc2cccc(C(F)(F)F)c2)cc1Nc1ncnc2nc[nH]c12,15
12,Cc1ccc(Cl)cc1N1CCN(Cc2nc3ccsc3c(=O)[nH]2)CC1,7.19
13,COc1ccc(-c2cc3ccccc3oc2=O)cc1NC(=O)c1ccc([N+](=O)[O-])o1,1.39
14,COc1ccc(N2CCN(c3ccnc4cc(Cl)ccc34)CC2)cc1,-0.33
15,Fc1ccc(N/N=C2/CC(c3ccccc3)Oc3ccccc32)c(F)c1 (centres undefined),5.36
16,Oc1ccc2cc(Br)ccc2c1CN1CCCC1,-3.14
17,COc1ccc(-c2nc3ccccn3c2CN2CCN(c3ccccc3F)CC2)cc1,0.17
18,CCOC(=O)C(=NC1CCS(=O)(=O)C1)NNc1ccc(Br)cc1 (centres undefined),-10.1
19,CCOc1ccc(NC(C)c2cc(Cl)ccc2O)cc1 (centres undefined),2.69
20,Brc1cccc2sc(N3CCN(c4ccccc4)CC3)nc12,7.12
21,NC(=O)/C(=N\OC(=O)c1ccco1)c1nc(-c2ccc(Br)cc2)cs1,-1.01
22,Cc1cccc(C)c1OCC(O)CN1CCC(CN2C(=O)c3cccc4cccc(c34)C2=O)CC1 (centres undefined),-1.32
23,CC1(C)SC(=S)N(NC(=O)Nc2cccc3ccccc23)C1N(O)C(=O)Nc1ccccc1 (centres undefined),6.93
24,O=[N+]([O-])c1nn(-c2ccc(Cl)cc2)n(O)c1=NCc1cccnc1,-6.84
25,CCCCCCC(=O)N/N=C/c1ccc(Br)cc1,6.63
26,CCCCCCSc1nsc(NC(=O)CC(C)C)n1,3.62
27,COC(=O)Cc1ccc(NC(=S)Nc2ccccn2)cc1,2.82

row,SMILES,inhibition [%]
1,CCOc1ccc(NC(=S)Nc2cc(-c3ccccc3)[nH]n2)cc1,26.8
2,CC(C)c1ccc2nc(N)sc2c1,0.13
3,O=C(/C=C/c1ccc(Cl)cc1)N1CCN(c2ccc(Cl)cc2[N+](=O)[O-])CC1,-4.08
4,COC(=O)c1cc(NC(=O)c2c(F)c(F)c(F)c(F)c2F)cc(C(=O)OC)c1,4.27
5,NC(=O)N1CCC2(CC1)NC(=O)N(c1ccccc1)N2,-5.19
6,O=C(/C=C/c1ccc(OCCCF)cc1)Nc1ccnc(-c2ccncc2)n1,-1.8
7,Cc1oc(C)c2c(=O)ccc3c(c12)OC(N)=C(C#N)C3c1ccccc1Cl (centres undefined),-20.1
8,Cc1nn(C(C)(C)C)c(NC(=O)c2ccc(Cl)cc2Cl)c1Br,0.12
9,O=C(c1ccccc1)c1nn(-c2ccc(Cl)cc2)cc1C(=O)c1cc2ccccc2oc1=O,9.58
10,Cc1ccc(F)cc1CNC(=O)c1cc(COc2ccc3ncccc3c2)on1,2.7
11,CCN(CC)S(=O)(=O)c1cc(C(=O)Oc2cccc(-c3cnc4ccccc4n3)c2)ccc1Br,-9.99
12,Cc1cc(-n2c(C)cc(C(=O)COc3ccc4ccc(=O)oc4c3)c2C)no1,-3.2
13,COc1ccc(N/C=C(\C2OC(=O)c3ccccc32)[N+](=O)[O-])cc1 (centres undefined),-3.38
14,CC(C)c1nc2scc(-c3ccc(Cl)cc3)c2c(=O)n1N,-7.39
15,NN/C(=C\[N+](=O)[O-])Nc1ccc(Cl)cc1,24.2
16,C/C(CC(=O)Nc1ccc2c(c1)OCCO2)=N\NC(=O)c1ccccc1F,-0.62
17,Cc1ccc2c(c1)Oc1ccc(NC(=O)CCl)cc1C(=O)N2,3.7
18,CCCc1cc(=O)[nH]c(SCC(=O)N2CCCC2=O)n1,6.69
19,O=C(Nc1ccc(-n2cccc2)cc1)C1CC1,24.6
20,O=c1c2ccc(Cl)cc2nc(-c2ccc([N+](=O)[O-])cc2)n1O,21.4
21,COc1ccc(N2CCN(Cc3cc4c(cc3O)CCC4)CC2)cc1,4
22,C=CCn1c(N)cc(=O)nc1SC(CC)C(=O)Nc1ccc(C(C)=O)cc1 (centres undefined),3.97
23,C[C@H](O)[C@H](O)[C@H]1CNc2nc(N)[nH]c(=O)c2N1,-11.6
24,CCCCc1ccc(NC(=S)N2CCN(c3ncccn3)CC2)cc1,4.9
25,COC(=O)Cc1ccc(NC(=O)c2ccc(Br)o2)cc1,0.53
26,C=C(C)C1CCC(C)=C1COC(=O)Nc1ccccc1 (centres undefined),-12.8
27,Cc1nc(SCC(=O)Nc2ccc(OCc3ccccc3)cc2)n[nH]1,0.31
